DAX1 inh-1: DAX1 (NR0B1) inhibitors on StAR promoter, primary screen, cell-based, luminescence, SF-1 (NR5A1), full-length DAX-1 | HEK293T StAR-luciferase reporter, SF-1/DAX-1 repression relief | inhibition, % at 6.8 µM | 370,000 tested, 1.1% active | AID 652010, 2013;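 active = inhibition above the mean over all tested compounds plus 3 SD, cut at about 3.6% in these data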;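 note: 0% = DAX-1 cells with DMSO and 100% = cells lacking DAX-1 with DMSO; higher inhibition means more luminescence from relief of DAX-1 repression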
ssDAF12 agonist: S. stercoralis DAF-12 nuclear receptor activators, primary screen, cell-based, luminescence, HEK293, GRIP1 co-expression, lit1-tk-luc | Nuclear hormone receptor DAF-12 (Strongyloides stercoralis) | HEK293 ssDAF-12/GRIP1 lit1-tk-luc reporter; % of 3 µM dafachronic acid response | activation, % at 6.8 µM | 370,000 tested, 1% active | AID 652126, 2013;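 active = activation above the mean over all tested compounds plus 3 SD, cut at about 0.9% in these data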;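 note: 0% = DMSO-only wells and 100% = 3 µM delta7-dafachronic acid wells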
hgDAF-12 ag: H. glycines DAF-12 receptor agonists, primary screen, cell-based, luminescence, HEK293, GAL4 fusion, UAS-luciferase. Nuclear hormone receptor DAF-12 (Heterodera glycines), GAL4 fusion. HEK293 GAL4-hgDAF12 UAS-luciferase reporter, agonist luminescence; normalized to butyrate control. activation, % at 6.8 µM. 370,000 tested, 1.8% active;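 active = activation above a cutoff set at the mean of all screened compounds plus 3 SD, cut at about 10% in these data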;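 note: 0% = DMSO wells and 100% = sodium butyrate wells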
DAX1 inh-2: DAX1 (NR0B1) inhibitors, primary screen, cell-based, HEK293, Gal4-DAX1, luciferase luminescence. inhibition, % at 6.75 µM. 340,000 tested, 0.99% active. Nuclear receptor subfamily 0 group B member 1 (Homo sapiens), P51843. HEK293 Gal4-DAX1 luciferase reporter;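 active = inhibition above the mean over all tested compounds plus 3 SD, cut at about 4.2% in these data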;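 note: 0% = DAX1-transfected cells with DMSO and 100% = empty-vector control cells with DMSO; inhibition shows as a rise in luminescence from relieved DAX1 repression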
hcDAF-12 act: H. contortus DAF-12 nuclear receptor activators, primary screen, cell-based, luminescence, HEK293, lit1-tk-luc reporter. HEK293 hcDAF-12 lit1-tk-luc reporter; 0% DMSO, 100% Δ7-dafachronic acid. activation, % at 6.8 µM. 370,000 tested, 1.4% active. AID 652067, 2013;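 active = activation above the mean of all tested compounds plus 3 SD, cut at about 5.5% in these data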;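 note: 100% = response to 3 µM Δ7-dafachronic acid high control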
DAX1 conf: DAX1 (NR0B1) inhibitors relieving SF-1 repression, confirmation, cell-based, luminescence, HEK293T, full-length DAX-1, SF-1 activated StAR promoter. shares compounds with DAX1 inh-1. HEK293T StAR-promoter luciferase reporter, SF-1/DAX-1 repression. inhibition, % at 6.8 µM. 2,400 tested, 87% active;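 active = inhibition above the average of every tested compound plus 3 SD, cut at about 3.8% in these data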;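 note: 0% = DAX-1 cells with DMSO and 100% = no DAX-1 control cells with DMSO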
Target sequence (P51843 whole entry, looked up): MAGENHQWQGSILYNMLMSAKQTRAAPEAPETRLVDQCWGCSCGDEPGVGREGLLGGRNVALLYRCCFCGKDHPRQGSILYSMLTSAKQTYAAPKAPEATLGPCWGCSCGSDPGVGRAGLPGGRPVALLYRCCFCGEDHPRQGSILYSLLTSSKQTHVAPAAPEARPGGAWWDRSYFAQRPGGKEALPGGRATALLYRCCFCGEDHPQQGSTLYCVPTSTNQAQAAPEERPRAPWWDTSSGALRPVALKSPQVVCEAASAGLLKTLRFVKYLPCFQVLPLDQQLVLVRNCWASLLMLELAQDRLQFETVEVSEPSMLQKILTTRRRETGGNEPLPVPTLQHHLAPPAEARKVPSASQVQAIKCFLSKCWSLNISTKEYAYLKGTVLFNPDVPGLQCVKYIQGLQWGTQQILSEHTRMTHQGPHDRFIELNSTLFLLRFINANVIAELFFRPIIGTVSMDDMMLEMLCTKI
SF1 mutant ctr: StAR reporter signal changes without DAX1, counter-screen for DAX1 inhibitor project, cell-based, luminescence, AF-2 mutant SF-1, transactivation. HEK293 StAR-luciferase, SF-1 AF2 mutant. inhibition, % at 6.8 µM. shares compounds with DAX1 inh-1. 2,400 tested, 78% active. AID 652136, 2013;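 active = inhibition above the mean of all tested compounds plus 3 SD, cut at about 3% in these data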;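 note: 0% = DAX-1 transfected cells with DMSO and 100% = cells without DAX-1 with DMSO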
* marks the source's active call; other numbers are inactive results; / = no result given. A selection: hits, their analogues and other compounds. The true share with any hit is near 4.1%.

SMILES	DAX1 inh-1	ssDAF12 agonist	hgDAF-12 ag	DAX1 inh-2	hcDAF-12 act	DAX1 conf	SF1 mutant ctr
CC1CCN(C(=O)C2CCCN(C(=O)c3ccc4c(c3)NC(=O)CS4)C2)CC1 (stereo unspecified)	-1.0	-0.8	-3.4	/	-1.5	/	/
Cc1cc(NC(=O)c2ccco2)sc1C	4.5*	0.7	7.3	0.5	5.7*	6.4*	4.5*
Cc1ccc(CONC(=O)c2ccc(C)cc2)cc1	5.9*	0.9	8.8	2.9	0.5	5.9*	3.5*
COC(=O)[C@]12C[C@H](CC(=O)N3CCN(C(=O)C4CC4)CC3)C(=O)N(Cc3ccccc3)C1=C[C@H](C(C)(C)C)O[C@@H]2C	0.8	-0.8	-0.3	/	-0.6	/	/
CN1CCn2cnc(C(=O)Nc3ccc(Cl)cc3)c2C1=O	-0.8	-1.6	-0.2	0.9	-2.4	/	/
O=C(Nc1cc(Cl)ccc1F)C1CCCN1S(=O)(=O)c1cccc2cccnc12 (stereo unspecified)	-1.5	-2.0	-1.5	/	-3.8	/	/
Cc1nc2cc(NC(=O)N3c4ccccc4CC3C)ccc2o1 (stereo unspecified)	5.2*	1.2*	6.2	2.1	6.0*	6.8*	4.1*
O=C(NC1CCCC1)c1cc2cc(Br)ccc2o1	7.0*	-0.6	10.2	2.5	1.6	7.8*	4.1*
COc1cccc(C(=O)c2ccccc2C(=O)O)c1	1.0	-0.9	-0.9	/	0.5	/	/
O=C(c1cc(COc2ccc(F)cc2Cl)on1)N1CC2C[C@@H]3CC1C[C@H](C2)C3	5.7*	-0.4	12.9*	1.1	2.8	5.8*	2.0
CC(C)N(C(=O)[C@H]1C[C@H](CC(=O)NCCN2CCOCC2)C(=O)N2CCc3c([nH]c4ccc(Cl)cc34)[C@]12C)C(C)C	5.5*	-1.7	-2.5	-0.6	-0.8	-0.4	-0.1
CCc1cc2cc(C(=O)Nc3ccc(F)cc3)sc2s1	0.7	-0.9	1.8	-0.7	-0.6	/	/
COc1ccc(Cl)cc1C(=O)NNC(=O)COC(=O)c1cccs1	6.4*	-0.5	-0.1	0.1	0.4	0.4	0.4
COc1cc(O)c(C(C)=O)c(OC)c1	-0.4	-1.6	-0.7	0.0	-0.5	/	/
O=C(O)c1ccc(N/N=C/c2ccc(-c3cccc(Cl)c3)o2)cc1	6.2*	1.0*	15.7*	7.2*	5.5	12.8*	7.6*
O=c1[nH][nH]c2c1[C@H](CCc1cccc(Cl)c1)O[C@H](CCc1ccccc1)C2	-0.3	-1.1	-2.2	/	-1.4	/	/
O=C(Nc1ccc(Br)cc1F)c1ccc2nsnc2c1	0.5	-0.3	5.0	1.0	2.6	/	/
CC(=O)Nc1ccc(NC(=O)CNC(=O)COc2ccccc2)cc1	-0.6	-0.5	0.8	1.7	-0.6	/	/
CCCOc1ccc(C(=O)Nc2ccc3c(c2)OCO3)cc1	10.5*	-0.3	7.5	1.2	1.6	9.6*	4.9*
CC(C)CN1C(=O)[C@]2(CC(=O)N(C)C2c2ccccc2)c2cc(-n3cc(CCCC#N)nn3)ccc21 (stereo partly specified)	0.1	-1.1	-0.1	/	3.1	/	/
Cc1ccc2nc(-c3ccc(Cl)cc3)c(CC3CCCCC3)n2c1	6.2*	0.7	22.7*	/	7.4*	5.3*	4.9*
O=C(/C=C/c1ccc(F)cc1)NC(=S)Nc1ccccc1O	-0.2	-1.4	3.3	-0.3	-1.2	/	/
O=C(Nc1c(C(=O)N2CCCCC2)cnn1-c1ccccc1)c1ccccc1F	1.9	0.4	1.8	0.7	4.1	/	/
Cc1ccsc1C(=O)NCCc1c[nH]c2ccccc12	4.6*	0.6	8.4	1.8	0.8	5.9*	2.9*
Cc1ccc(C(=O)N2c3ccccc3CC2C)o1 (stereo unspecified)	5.4*	-0.4	12.5*	0.9	3.0	7.5*	6.5*
SMILES	DAX1 inh-1	ssDAF12 agonist	hgDAF-12 ag	DAX1 inh-2	hcDAF-12 act	DAX1 conf	SF1 mutant ctr
Cc1ccc(Cc2c(-c3ccc(Cl)cc3)nc3cc(C)ccn23)cc1	7.2*	0.1	6.7	3.5	3.6	2.6	0.3
O=c1c(-c2ccnn2-c2ccc(F)cc2)cnc2n1CCS2	1.0	-1.2	-0.7	-0.6	-1.3	/	/
CCOC(=O)N1CCN(CC(O)COc2ccc(-c3ccccc3)cc2)CC1 (stereo unspecified)	-1.1	-1.6	-2.1	0.9	-1.9	/	/
CC(=O)Nc1ccc(NC(=O)c2ccccc2Br)cc1	0.3	-1.1	-1.7	/	-0.8	/	/
O=C(NC(C(=O)N1CCCC1C(=O)NC1CCCC1)c1ccccc1)c1cccs1 (stereo unspecified)	0.4	-0.9	-3.8	/	-1.0	/	/
O=c1[nH]c(N/N=C\c2ccc3c(c2)OCO3)nc2ccccc12	4.9*	0.6	13.1*	2.8	3.9	6.5*	3.3*
COc1ccc(-c2oc3cc(O)c(OC)c(O)c3c(=O)c2OC)cc1O	7.9*	0.8	-2.5	-1.0	2.1	15.6*	-8.8
COc1cc2ccccc2cc1C(=O)Nc1cc(C)ccn1	5.3*	0.5	12.0*	0.3	6.4*	4.2*	2.2
CCOC(=O)C1(Cc2cccc(OC)c2)CCCN(C(=O)CCN2CCCO2)C1 (stereo unspecified)	4.8*	0.2	10.9*	1.3	2.6	7.0*	5.8*
O=C(CNC(=O)c1cn2ccccc2n1)Nc1ccc(F)c(F)c1	6.2*	0.2	8.7	3.1	2.4	8.5*	5.7*
C/C(=N\NC(=O)c1ccoc1C)c1ccc(Cl)s1	3.0	-0.9	7.7	1.2	2.4	/	/
O=C(OCC(=O)N1CCCCCC1)c1ccccc1Br	4.5*	-0.1	11.7*	1.6	5.7*	10.1*	5.3*
OC[C@@H]1CC[C@@H](Cc2ccc(-c3ccccc3)cc2)O1	5.6*	0.4	9.5	1.6	3.8	6.7*	4.8*
COC(=O)C1=C(C)N(C)C(=NCc2cc(OC)c(OC)c(OC)c2)NC1c1ccc(Cl)cc1 (stereo unspecified)	-0.5	-0.3	-2.3	/	-2.4	/	/
